The values that follow come from PubChem BioAssay AID488893 (Broad Institute, 2010).

Entries with a potency or affinity are not part of this list. Unmarked numbers belong to inactive results.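 The calls were made as follows: active = falling signal whose fitted half-maximal dose is at most ten times the top valid tested dose; inconclusive = flat curve with 30 to 70% inhibition, or poor fit; inactive = the rest, including changes in the wrong direction.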

The nature of this test: single-agent antifungal toxicity in C. albicans – CaCi-2 strain, Alamar Blue, dry powder, set 2, counter-screen for antifungal drug resistance project, dose response (AID 488893). The note with it: C. albicans CaCi-2 (fluconazole-resistant clinical isolate) growth, Alamar Blue fluorescence, 48 h; series mostly up to 26 µM; activity change, negative = inhibition: at the top concentration. A general note: Alamar Blue is a resazurin reagent that responds to reducing activity.
`O=C(c1ccccc1Cl)N1CCN(c2ccnc3cc(Cl)ccc23)CC1`: the “activity change, negative = inhibition” value was 12.5%.

In the case of `O=C(c1ccc(Cl)cc1)N1CCN(c2cccnc2)CC1`, the “activity change, negative = inhibition” value is -12.4%. For the compound `CC(C)CC(=O)N1CCN(c2ccnc3cc(Cl)ccc23)CC1`, the “activity change, negative = inhibition” value is 11%. The value for `COc1ccc2c(N3CCN(C(=O)c4ccc(Cl)cc4)CC3)ccnc2c1` was -0.767%; that for `O=C(c1cccc(Cl)c1)N1CCN(c2ccnc3cc(Cl)ccc23)CC1` was -12.1%; that for `O=C(c1ccc(Cl)cc1)N1CCN(c2ccncc2)CC1` was 29.5%. The value for `O=C(Nc1ccc(Cl)cc1)N1CCN(c2ccnc3cc(Cl)ccc23)CC1` was -20.1%; that for `COc1cccc2c(N3CCN(C(=O)c4ccc(Cl)cc4)CC3)cc(C)nc12` was 5.94%; that for `CC1CN(c2ccnc3cc(Cl)ccc23)CCN1C(=O)c1ccc(Cl)cc1` (centres undefined) was -12.6%.

`O=C(c1ccc(Cl)cc1)N1CCN(c2ncnc3ccccc23)CC1`: the “activity change, negative = inhibition” value was 19.6%. The value for `CCCC(=O)N1CCN(c2ccnc3cc(Cl)ccc23)CC1` was -11.4%.

As for `O=C(c1ccc(Cl)cc1)N1CCN(c2ncnc3nc[nH]c23)CC1`, the “activity change, negative = inhibition” value was -10.8%. The value for `O=C(C1CCCCC1)N1CCN(c2ccnc3cc(Cl)ccc23)CC1` was -8.06%; that for `O=C(c1ccc(Cl)cc1)N1CCNCC1` was 25.8%. The value for `O=C(C1CCCC1)N1CCN(c2ccnc3cc(Cl)ccc23)CC1` was 3.43%; that for `O=C(c1ccc(Cl)cc1)N1CCN(c2ccnc3cc(Cl)ccc23)CC1` was -17.5%. In the case of `O=C(c1ccc(Cl)cn1)N1CCN(c2ccnc3cc(Cl)ccc23)CC1` it was -4.37%; in that of `Clc1ccc2c(N3CCNCC3)ccnc2c1`, 10.6%. On to `O=C(c1ccc(Cl)cc1)C1CCN(c2ccnc3cc(Cl)ccc23)CC1`, for which the “activity change, negative = inhibition” value was -5.65%.
